The entries come from a sample that favours hits as a whole.
Pf Dd2 inh: Plasmodium falciparum Dd2 growth inhibition. AID 1347417. hit rate 4.3% among 120,000. Potency, µM (titrated, usually from 28.9 µM), actives largely listed as inhibitors. P. falciparum Dd2 growth, SYBR Green, 72 h; active = well fitted inhibition curve with a large enough effect; also: nearly all actives have a fitted effect of over 65% in size
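Infected erythrocytes (Dd2, 0.3% parasitemia, 2.5% hematocrit final) are added to compound in RPMI-1640/Albumax II medium, grown 72 h at 37C in low oxygen, then lysed with saponin/Triton-X containing SYBR Green and read by fluorescence.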
A number is an active result; [ ] = another dose, or the depositor's remark.

CCOC(=O)c1ccc(N2C(=O)c3n[nH]c(C)c3C2c2ccc(C(C)C)cc2)cc1 (stereo not given) was read as Pf Dd2 inh inactive.
Cc1ccccc1NC(=O)Cn1c(=O)n(Cc2ccccc2)c(=O)c2c(C)c(C)sc21 was read as Pf Dd2 inh inactive.
Screening Cc1cccc(Cn2c(CN3CCC(C(=O)NCc4cccnc4)CC3)cc3ccccc32)c1 returned Pf Dd2 inh inactive.
`CC(=O)C1=C(c2ccc(Cl)cc2)N(C(C)=O)n2c(nnc2C2CCCCC2)S1` gave Pf Dd2 inh 1µM.
COC(=O)c1cn([C@H]2CO[C@H]3[C@@H]2OC[C@@H]3NC(=O)c2ccc(N(C)C)cc2)nn1 was read as Pf Dd2 inh inactive.
`COc1ccc(CC(=O)N2[C@@H]3CC[C@H]2CC(NC(=O)c2cnc(C)cn2)C3)cc1OC` (stereo not given in full) gave Pf Dd2 inh inactive.
Screening CCC(=O)N1CC(=O)Nc2ccc(C)cc2C1c1ccc(F)cc1 (stereo not given) returned Pf Dd2 inh inactive.
For Cc1noc(C)c1-c1cc2c(c(-c3cccc(CO)c3)c1)C(=O)N(C)C2=O the results were Pf Dd2 inh inactive.
Screening C#CCNC(=O)C1CCc2nnc(CNC(=O)c3ccc(Cl)cc3Cl)n21 (stereo not given) returned Pf Dd2 inh inactive.
Screening CC(C)(C)OC(=O)N1CCC(c2c(C(=O)NCCCN3CCc4ccccc4C3)cnn2-c2ccccc2)CC1 returned Pf Dd2 inh 8.9µM.
For CCC(=O)N1CCc2cc(Br)cc(S(=O)(=O)N3CCN(c4ccccc4)CC3)c21 the results were Pf Dd2 inh inactive.
Screening COc1ccc(NC(=O)CN2CCN(CC(=O)Nc3ccccc3F)CC2)c(OC)c1 returned Pf Dd2 inh inactive.
Screening COc1ccc(-c2ccc3ncc(Nc4cccc(Cl)c4)n3n2)cn1 returned Pf Dd2 inh inactive.
`CCOC(=O)CCNC(=O)N1CCC(Oc2ncccc2C(=O)N2CCOCC2)C1` (stereo not given) gave Pf Dd2 inh inactive.
Cc1ccc(NC(=O)N2CCC3(CC2)SCC(=O)N3Cc2ccccc2)cc1 was read as Pf Dd2 inh inactive.
COC(=O)[C@@H]1Cc2ncn(Cc3ccc(OC)cc3)c2CN1Cc1cccc(C#N)c1 was read as Pf Dd2 inh 12.6µM.
CC(C)c1cc(C2CCCN2C(=O)CCc2cc3n(n2)CCCNC3)no1 (stereo not given) was read as Pf Dd2 inh inactive.
`Cc1ccc(NC(=O)CSc2nc(-c3ccco3)cc(C(F)(F)F)n2)cc1C` gave Pf Dd2 inh inactive.
For CC(C)(C)c1cnc([C@@H]2COCCN2Cc2ccccc2O)[nH]1 the results were Pf Dd2 inh 2µM.
COc1ccc(C(=O)N2CCc3nc(C)nc(-c4ccc(OC)cc4)c3C2)cc1 was read as Pf Dd2 inh inactive.
CN1CCC(NC[C@H]2COCc3nc4cc(S(C)(=O)=O)ccc4n32)CC1 was read as Pf Dd2 inh inactive.
Screening COC(=O)c1ccc2nc(C[C@@H]3C[C@@H](C(C)C)[C@H](CNCc4ccc(NC(C)=O)cc4)C=C3C)[nH]c2c1 returned Pf Dd2 inh inactive.
`COc1cc2c(cc1OC)C(CNC(=O)C1CC1)N(C(=O)NC(C)C)CC2` (stereo not given) gave Pf Dd2 inh inactive.
`COC(=O)c1ccc2nc(C[C@@H]3C[C@@H](C(C)C)[C@H](CNC(=O)c4cccnc4)C=C3C)[nH]c2c1` gave Pf Dd2 inh 7.9µM.
For Cc1ccc(C(=O)N2CCCC(n3cc(-c4nc(C5CC5)no4)nn3)C2)s1 (stereo not given) the results were Pf Dd2 inh inactive.
Screening Cc1ccc(C(=O)N2CCC(C(NC(=O)C(C)C)C(=O)NCC(C)C)CC2)cc1 (stereo not given) returned Pf Dd2 inh inactive.
CN1CCN(c2nc3c(c(=O)[nH]2)CCN(Cc2cn(C)c4ccccc24)CC3)CC1 was read as Pf Dd2 inh inactive[5.79 µM].
`O=C(NCc1cccnc1Oc1ccccc1F)c1cnc2ccccn12` gave Pf Dd2 inh inactive.
Screening CN(CCO)c1ccc(C(=O)N2CCC(Oc3cccnc3)CC2)cn1 returned Pf Dd2 inh inactive.
For Cc1ccc(CNC(=O)c2ccc3c(c2)c(C)c(C)n3Cc2ccccc2)o1 the results were Pf Dd2 inh inactive.
`CCCn1cc(S(=O)(=O)c2ccc(OC)cc2)c(=O)c2cc(F)c(N3CCCC(C)C3)cc21` (stereo not given) gave Pf Dd2 inh 11µM.
CCOc1cc(C(=O)NC2CCN(c3cc(-c4ccccc4)[nH]n3)C2)cc(OCC)c1OCC (stereo not given) was read as Pf Dd2 inh 5µM.
Screening O=C(c1ccc(CN2C(=O)NC3(CCS(=O)(=O)CC3)C2=O)cc1)N1CCCCC1 returned Pf Dd2 inh inactive.
Screening COc1ccc(OC2CN(C(=O)c3ccccc3F)C2)cc1 returned Pf Dd2 inh inactive.
For COCCN1CCC(N2CCN(C(=O)c3ccc(Cl)s3)CC2)C1=O (stereo not given) the results were Pf Dd2 inh inactive.
`CCC(=O)N1CCC(Oc2nccnc2N2CCOCC2)C1` (stereo not given) gave Pf Dd2 inh inactive.
Cc1ccc(-c2[nH]c3ccccc3c2SCCNC(=O)c2ccc(S(=O)(=O)N(C)C)cc2)cc1 was read as Pf Dd2 inh 8.9µM.
`O=C(C1CC1)N1CCc2cc(Br)cc(S(=O)(=O)N3CCN(c4cccc(Cl)c4)CC3)c21` gave Pf Dd2 inh inactive.
For Cc1c(F)cccc1NC(=O)N1CCCC(c2noc(COc3ccccc3)n2)C1 (stereo not given) the results were Pf Dd2 inh inactive.
CCOC(=O)c1c(C)n(-c2ccccc2)c2ccc(OC(=O)c3ccccc3)cc12 was read as Pf Dd2 inh 2.82µM.
Screening CCOc1ccc(C2C(C(=O)Nc3ccccc3OC)=C(C)Nc3c(C(=O)Nc4cccc(C)c4)cnn32)cc1 (stereo not given) returned Pf Dd2 inh 4µM.
`CCC(=O)N1CCC(N(C(=O)CC)C2CCOCC2)CC1` gave Pf Dd2 inh inactive.
COc1ccc(NC(=O)O[C@@H]2C=C[C@H](c3c(C)nn(-c4ccccc4C)c3C)C2)cc1 was read as Pf Dd2 inh inactive.
`COCCNC(=O)C1COC2(CCN(C(=O)c3ccc(OC)cc3)CC2)N1C(=O)c1ccccc1` (stereo not given) gave Pf Dd2 inh inactive.
`O=C1CCN(C(=O)CCc2c[nH]c3ccccc23)CCCCCCN1` gave Pf Dd2 inh inactive.
For COc1ccc(-n2nc(C3CCCN(C(=O)c4ccccc4)C3)[nH]c2=O)cc1 (stereo not given) the results were Pf Dd2 inh 11.2µM.
For Cc1ccc(CNC(=O)c2ccc3c(c2)CNCCO3)cc1 the results were Pf Dd2 inh inactive.
For CCN1c2cc(C(=O)Nc3ccc(OC)c(Cl)c3)ccc2C(=O)N2CCCCC21 (stereo not given) the results were Pf Dd2 inh inactive.
COc1ccc(NC(=O)c2ccc3c(c2)OCCN(c2ccccc2)C3)c(F)c1 was read as Pf Dd2 inh 10µM.
Cc1oc(-c2ccc(Cl)cc2)nc1CN1C(=O)CN=C(c2ccccc2)c2ccccc21 was read as Pf Dd2 inh inactive.
COc1ccc(OC2CCN(C(C)=O)CC2)c(C(=O)NCc2cc3ccccc3[nH]2)c1 was read as Pf Dd2 inh inactive.
`Cc1ccc(CNC(=O)c2cc3c(N(C)Cc4ccccc4)nc(C)cn3n2)cc1` gave Pf Dd2 inh inactive.
COc1cc(OC)c(C(=O)N2CCOCC(CO)C2)cc1OC (stereo not given) was read as Pf Dd2 inh inactive.
COCCO[C@H]1C(=O)N(C2CCN(C(=O)C3CC=CC3)CC2)[C@H]1c1ccncc1 was read as Pf Dd2 inh inactive.
Screening CC(C)(C)c1ccc(-c2cc(C[C@H]3CNCC[C@H]3CC(=O)NCCN3CCOCC3)no2)cc1 returned Pf Dd2 inh 10µM.
`COCc1cc(C[C@@H]2C[C@H](NC3CCC3)C2(C)C)no1` gave Pf Dd2 inh inactive.
